Source: PubChem BioAssay (EPA / NIEHS)
Inconclusive results are not listed. Activity calls are given as the source filed them. Rule for the calls, unless noted: active = hit-call score of the fitted dose curve at least 0.9, where 1 is the maximum; inconclusive = response in the unintended direction; inactive = score below 0.9.

Experiments:
[1] = CCTE_Shafer_MEA_acute_AB: CCTE's Alamar Blue Assay for Cytotoxicity in the Neural Acute Assay, Shafer Lab (AID 2284069);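 note: active compounds lower the viability signal compared with DMSO wells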
Procedure, shortened: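 Primary rat cortical neurons on MEA plates, exposed acutely after baseline recording on day 13 or 15 post-plating. Viability by CellTiter Blue resazurin reduction (1:6 reagent dilution), fluorescence 544/590 nm; loss of signal versus DMSO.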

[2] = CCTE_Shafer_MEA_acute_LDH: CCTE's Lactate Dehydrogenase Assay for Cytotoxicity in the Neural Acute Assay, Shafer Lab (AID 2284086);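 note: active means LDH release rises above DMSO vehicle level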
Procedure, shortened: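 Cytotoxicity readout: spectrophotometric LDH activity in supernatant of rat primary cortical neurons, post-plating day 13 or 15, sampled after 40 min compound exposure; signal gain relative to DMSO baseline.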

[3] = CCTE_Shafer_MEA_dev_mutual_information_norm: CCTE's Neural Network Formation Assay for Mutual Information Normalization, Shafer Lab (AID 2284091; active = hit-call score of the fitted dose curve at least 0.9, where 1 is the maximum; inactive = score below 0.9;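 for AC50: mutual information between electrodes summarised as area under curve across four recording days; potency is for a decrease in mutual information relative to DMSO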)
Procedure, shortened: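 Shared information across electrodes, tracked on days 5, 7, 9 and 12 of network development and collapsed as trapezoidal area under the curve. Rat cortical cultures were treated continuously from plating, with treatment renewed at feeds on DIV 5 and 9; DMSO baseline, negative-direction fit.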

[4] = CCTE_Shafer_MEA_dev_correlation_coefficient_mean: CCTE's Neural Network Formation Assay for Mean Correlation Coefficient, Shafer Lab (AID 2284093; active = hit-call score of the fitted dose curve at least 0.9, where 1 is the maximum; inactive = score below 0.9;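 for AC50: well mean pairwise spike train correlation integrated as AUC over recording days 5 to 12; potency fitted for loss of correlation relative to DMSO vehicle wells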)
Procedure, shortened: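 Spontaneous activity recorded on days 5, 7, 9 and 12 post-plating; pairwise spike correlations are averaged across active electrodes and collapsed to an area-under-curve. Rat cortical cultures are dosed from plating through 12 days, with compound renewed at media changes.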

[5] = CCTE_Mundy_HCI_Cortical_Synap_Neur_Matur_NeuriteSpotCountPerNeuriteLength: CCTE's Synaptogenesis and Neurite Maturation Assay in rat cortical cells for Neurite Spot Count per Neurite Length, Mundy Lab (AID 2284210; active = hit-call score of the fitted dose curve at least 0.9, where 1 is the maximum; inactive = score below 0.9)
Procedure, shortened: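 Synaptophysin spots per unit neurite length, measured by automated imaging of MAP2/synaptophysin/Hoechst-stained neurons. Cultures from rat cortex received chemical at DIV 7 with media change through DIV 12; glial growth arrested by AraC at DIV 5; DMSO baseline.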

[6] = CCTE_Mundy_HCI_Cortical_Synap_Neur_Matur_BPCount: CCTE's Synaptogenesis and Neurite Maturation Assay in rat cortical cells for Branch Point Count, Mundy Lab (AID 2284211; active = hit-call score of the fitted dose curve at least 0.9, where 1 is the maximum; inactive = score below 0.9)
Procedure, shortened: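 In this multiplexed morphology assay, cortical cells from rat receive chemicals at DIV 7 and are fixed at DIV 12, then immunostained and imaged; branch points are counted, with DMSO as baseline.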

[7] = CCTE_Mundy_HCI_Cortical_NOG_NeuriteCount: CCTE's Neurite Outgrowth Assay in rat cortical cells for Neurite Count, Mundy Lab (AID 2284212; active = hit-call score of the fitted dose curve at least 0.9, where 1 is the maximum; inactive = score below 0.9;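 note: cells fixed about two days after chemical exposure began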)
Procedure, shortened: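 Rat cortical primary cells; compound added 2 h post-plating, 1/10 dilution of working solution. Anti-betaIII-tubulin/AF488 ICC; ArrayScan neurite count vs DMSO.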

[8] = CCTE_Mundy_HCI_Cortical_NOG_NeuriteLength: CCTE's Neurite Outgrowth Assay in rat cortical cells for Neurite Length, Mundy Lab (AID 2284213; active = hit-call score of the fitted dose curve at least 0.9, where 1 is the maximum; inactive = score below 0.9)
Procedure, shortened: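 First, rat primary cortical cells were plated and, 2 h later, given test chemical as a 1/10 dilution. Finally, βIII-tubulin immunostaining enabled automated imaging of neurite length.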

[9] = CCTE_Mundy_HCI_Cortical_Synap_Neur_Matur_NeuriteLength: CCTE's Synaptogenesis and Neurite Maturation Assay in rat cortical cells for Neurite Length, Mundy Lab (AID 2284214; active = hit-call score of the fitted dose curve at least 0.9, where 1 is the maximum; inactive = score below 0.9)
Procedure, shortened: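 DMSO-normalised neurite length, from high-content imaging of anti-MAP2-stained rat cortical cells fixed at DIV 12. Glia were suppressed with AraC (DIV 5) before chemical exposure from DIV 7.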

[10] = CCTE_Mundy_HCI_Cortical_Synap_Neur_Matur_NeuriteSpotCountPerNeuron: CCTE's Synaptogenesis and Neurite Maturation Assay in rat cortical cells for Neurite Spot Count per Neuron Count, Mundy Lab (AID 2284215; active = hit-call score of the fitted dose curve at least 0.9, where 1 is the maximum; inactive = score below 0.9)
Procedure, shortened: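 Rat cortical primary cultures; AraC DIV 5 to arrest glia; dosing + media change DIV 7; fixed DIV 12. Anti-MAP2/anti-synaptophysin, Hoechst nuclei; HCI puncta count per neuron, positive fitting direction vs DMSO.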

[11] = CCTE_Mundy_HCI_Cortical_Synap_Neur_Matur_SynapseCount: CCTE's Synaptogenesis and Neurite Maturation Assay in rat cortical cells for Synapse Count, Mundy Lab (AID 2284218; active = hit-call score of the fitted dose curve at least 0.9, where 1 is the maximum; inactive = score below 0.9)
Procedure, shortened: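 Endpoint: synapses/neuron by HCI (synaptophysin puncta on MAP2-labelled neurites, Hoechst nuclei). Rat primary cortical cells, AraC DIV 5, dosed DIV 7, fixed DIV 12; DMSO negative control.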

[12] = CCTE_Mundy_HCI_hN2_NOG_NeuriteCount: CCTE's Neurite Outgrowth Assay in human hN2 cells for Neurite Count, Mundy Lab (AID 2284219)
Procedure, shortened: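 In this morphology assay, hNP1-derived neurons received test chemical 2 h post-plating and were fixed two days later in warm paraformaldehyde/sucrose containing Hoechst 33342. Neurites, labelled by rabbit anti-βIII-tubulin (1:800) and Alexa Fluor-488 (1:500), were counted automatically.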

[13] = CCTE_Mundy_HCI_hN2_NOG_NeuriteLength: CCTE's Neurite Outgrowth Assay in human hN2 cells for Neurite Length, Mundy Lab (AID 2284220)
Procedure, shortened: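 Plate hNP1-derived neurons, then add chemical 2 h later as a 1/10 dilution. Stain with anti-βIII-tubulin then Alexa Fluor-488 secondary, and image automatically to measure neurite length.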

[14] = CCTE_Mundy_HCI_hN2_NOG_NeuronCount: CCTE's Neurite Outgrowth Assay in human hN2 cells for Neuron Count, Mundy Lab (AID 2284221)
Procedure, shortened: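 Read-out is the number of betaIII-tubulin-positive neurons imaged by automated high-content analysis, with DMSO as negative control.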

[15] = CCTE_Mundy_HCI_Cortical_Synap_Neur_Matur_NeuriteCount: CCTE's Synaptogenesis and Neurite Maturation Assay in rat cortical cells for Neurite Count, Mundy Lab (AID 2284222; active = hit-call score of the fitted dose curve at least 0.9, where 1 is the maximum; inactive = score below 0.9;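 note: exposure from day 7 to day 12 in vitro with readout at day 12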)
Procedure, shortened: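 Rat primary cortical cells; AraC added at DIV 5, chemicals dosed with media change at DIV 7 through DIV 12. MAP2/synaptophysin/Hoechst immunostaining, high-content imaging of neurite number; fitted relative to DMSO.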

[16] = TAMU_PeakParms_SingleDonor1434_Chronotropy: Texas A&M University (TAMU) 1.5-hr Human Induced Pluripotent Stem Cell (iPSC)-derived Cardiomyocytes Calcium (Ca+2) Flux Assay for Cardiotoxicity: Chronotropy (changes in peak frequency) (AID 2284217; active = hit-call score of the fitted dose curve at least 0.9, where 1 is the maximum; inactive = score below 0.9); conditions: actives raise or lower the signal
Procedure, shortened: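 iPSC-derived cardiomyocytes (single donor 1434) dosed at 0.2, 1, 10 and 100 uM in 0.5% DMSO for 1.5 h at 37C; Ca2+ dye fluorescence gave average beat frequency. Zero-beat points removed; bidirectional fit versus DMSO, POD as EC05.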

[17] = CCTE_Shafer_MEA_dev_AB: CCTE's Alamar Blue Assay for Cytotoxicity in the Neural Network Formation Assay, Shafer Lab (AID 2284083);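 note: twelve days of exposure from plating with re-dosing on DIV 5 and 9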
Procedure, shortened: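 Primary rat cortical neurons on PEI-coated 48-well MEA plates, 1.5 x 10^5 cells/well in laminin drop; compound exposure from day 0 of plating for twelve days, renewed at medium changes on DIV 5 and 9. Viability read as resazurin reduction by fluorescence, relative to DMSO.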

Measured: AC50

On1ccccc1=S
inactive: [1] | [2]

O=C(O)c1cc(N=Nc2ccc(S(=O)(=O)Nc3ccccn3)cc2)ccc1O
inactive: [1] | [2]

Cn1c(=O)c2c(ncn2C)n(C)c1=O
not listed: [2] | [16] | [17]
inactive: all other assays above

COc1ccc2sc(C(=O)Nc3nnn[nH]3)c(OC(C)C)c2c1
inactive: [1] | [2]

O=C(O)CCN(C1(C(=O)NO)CCCC1)S(=O)(=O)c1ccc(Oc2ccc(F)cc2)cc1
inactive: [1] | [2]

CCOC(=O)c1ccc(C2CCC(NC[C@H](O)COc3ccc(O)c(NS(C)(=O)=O)c3)CC2)cc1 (some centres not stated)
inactive: [1] | [2]

NC(=O)NO
not listed: [1] | [2] | [14] | [17]
inactive: all other assays above

CCCCCCc1ccc(O)cc1O
inactive: [2] | [16]

Cn1cnc([N+](=O)[O-])c1Sc1ncnc2nc[nH]c12
inactive: [2]

CCCCCCCCCCCCc1ccccc1
inactive: [1] | [2]

COc1cccc(-c2ccc(/C=C\CN3CCCCCC3)cc2Cl)c1
inactive: [2]

CC(C)=CCCC(C)=CC=O
inactive: [1] | [2]

CNCc1ccc(NC(=O)c2c[nH]c3c2C(=O)CCC3)cc1
active: [3] 755 nM
inactive: [17] | [4]

CCCCC(CC)COC(=O)CCCCCCCCC(=O)OCC(CC)CCCC (configuration not stated)
inactive: [1] | [2]

CC[C@H]1CC[C@H](NCc2cc3c(cc2OC)[C@H]2C[C@H]2C(=O)N3C)[C@H](c2ccccc2)N1
inactive: [1] | [2]

CCCN(C1CCN(C(=O)C2CCNCC2)CC1)[C@@H]1CCc2ccc(OC)cc2C1
inactive: [1] | [2]

CC[C@H](C)C(=O)O[C@H]1C[C@@H](C)C=C2C=C[C@H](C)[C@H](CC[C@@H]3C[C@@H](O)CC(=O)O3)[C@H]21
inactive: [3]
active: [17] 10000 nM | [4] 16.9 nM
